# According to paper PMC5540273 (PLoS ONE, 2017):
# Tests used:
# Conditions in all cases: concentration: 1 μM,replicates: in singlicate; n = 1
# [1] = tested on: FYN
# [2] = tested on: GAK
# [3] = tested on: T1, GCN2(Kin.Dom.2,S808G)
# T1 construct: gene EIF2AK4
# [4] = tested on: GRK1
# [5] = tested on: T2, GRK2
# T2 construct: gene ADRBK1
# [6] = tested on: T3, GRK3
# T3 construct: gene ADRBK2
# [7] = tested on: GRK4
# [8] = tested on: GRK7
# [9] = tested on: GSK3A
# [10] = tested on: GSK3B
# 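Note: KINOMEscan kinase panel screen.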
Structure (SMILES),%Inh [1] [%],%Inh [2] [%],%Inh [3] [%],%Inh [4] [%],%Inh [5] [%],%Inh [6] [%],%Inh [7] [%],%Inh [8] [%],%Inh [9] [%],%Inh [10] [%]
COc1cc(Nc2nccc(N3CCC(NC(=O)c4cccc(C#N)c4)C3)n2)cc(OC)c1OC (stereo not shown) [GSK1379751],0,47,9,0,0,33,0,0,0,5
CN(c1cccc(CNc2nc(Nc3ccc4c(c3)CC(=O)N4)ncc2C(F)(F)F)c1)S(C)(=O)=O,0,33,10,25,0,0,19,0,35,0
CNC(=O)c1ccccc1Nc1nc(Nc2cccc(CS(C)(=O)=O)c2)ncc1C.O=CO [GSK1520489],98.9,94.7,100,8,0,100,85,40,25,34
COC(=O)c1cccc(NC(=O)NC2CCN(c3ccnc(NCc4ccc(F)cc4)n3)CC2)c1 [GSK1379860],10,0,0,0,0,38,0,0,6,8
COc1cc2c(Nc3ccc(NC(=O)c4ccccc4)cc3)ncnc2cc1OCCCN1CCOCC1 [GSK301329],49,0,4,10,0,0,12,0,0,11
N#Cc1cccc(C(=O)NC2CCN(c3ccnc(Nc4ccc(F)cc4)n3)C2)c1 (stereo not shown) [GSK1379708],30,0,9,0,0,0,2,0,0,0
CCOC(=O)N1CCC(n2cnc(-c3ccc(F)cc3)c2-c2ccnc(N)n2)CC1 [SB-219952],0,59,44,0,8,0,32,20,0,37
